# Assay outcomes as filed in PubChem.
# BRCA1 expr act: qHTS Assay to Identify Small Molecule Activators of BRCA1 Expression. MCF7-BRCA1-FFLuc reporter, luminescence, 48 h; response scale: scaled: vehicle 0%, 10 µM genistein 100%. Potency, µM (series often up to 46.1 µM), for inactives: at the highest dose activation, most hits filed as activators. hit rate 1.1% among 380,000. AID 624202, 2012; note: potency is the fitted concentration of half-maximal effect; nearly all actives have a fitted effect of over 80% in size
#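 Activators of BRCA1 expression were detected as increased firefly luciferase luminescence in engineered MCF7 cells after 48 h compound incubation. Signals were scaled to genistein 10 microM as full activation.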
# VP16 counter: VP16 counterscreen qHTS for inhibitors of ROR gamma transcriptional activity; hit rate 3.5% among 310,000; Potency, µM (series often up to 53.6 µM), inactives show at the top dose activity, negative = inhibition, hits mostly inhibitors; Drosophila S2 Gal4-VP16 UAS-luciferase, luminescence, 20 h; AID 2546, 2010;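 note: Gal4-VP16 expression switched on by copper sulfate through the metallothionein promoter; potency is the fitted concentration of half-maximal effect; % is set by controls: 0 for no effect and ±100 for the full control effect; nearly all actives have a fitted effect of over 50% in size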
# RORg inh: qHTS for inhibitors of ROR gamma transcriptional activity; Nuclear receptor ROR-gamma (Mus musculus), P51450; Drosophila S2 Gal4-RORgamma UAS-luciferase reporter, 20 h; Potency, µM (highest dose often 53.6 µM), for inactives: at the highest dose activity change, negative = inhibition, usual class: inhibitors; hit rate 5.4% among 310,000; AID 2551, 2010; note: potency is the fitted concentration of half-maximal effect; % is set by controls: 0 for no effect and ±100 for the full control effect; nearly all actives have a fitted effect of over 60% in size
# Target sequence (P51450 whole entry, looked up, the tested form may be a part): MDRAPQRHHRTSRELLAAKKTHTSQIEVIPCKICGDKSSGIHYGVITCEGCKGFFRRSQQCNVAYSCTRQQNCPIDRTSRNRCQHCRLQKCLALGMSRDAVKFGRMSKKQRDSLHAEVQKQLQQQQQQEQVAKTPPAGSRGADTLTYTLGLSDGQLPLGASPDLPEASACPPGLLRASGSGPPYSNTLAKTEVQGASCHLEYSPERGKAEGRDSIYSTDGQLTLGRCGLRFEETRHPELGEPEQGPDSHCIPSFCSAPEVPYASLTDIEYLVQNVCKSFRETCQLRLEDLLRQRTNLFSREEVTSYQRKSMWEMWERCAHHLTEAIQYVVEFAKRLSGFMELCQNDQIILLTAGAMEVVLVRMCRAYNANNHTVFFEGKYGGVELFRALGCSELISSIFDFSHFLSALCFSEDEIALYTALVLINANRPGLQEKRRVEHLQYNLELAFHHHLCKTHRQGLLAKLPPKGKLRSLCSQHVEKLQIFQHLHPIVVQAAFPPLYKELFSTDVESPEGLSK
#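 A Gal4/UAS one-hybrid system in insect cells: metallothionein-promoter Gal4–ROR gamma fusion plus Photinus luciferase reporter. Copper sulfate 700 uM final, 20 hr ambient incubation, luminescent detection after 10 min with reagent.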
# Giardia kill: Small Molecules that selectively kill Giardia lamblia: qHTS. Giardia lamblia trophozoite viability. hit rate 0.15% among 340,000. activity change, % at 7.66 µM, hits read low; in the data active = activity change below about -80%; inconclusive = between about -30% and that limit;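 note: parasites exposed to compound for two days anaerobically before the ATP read; % is set by controls: 0 for no effect and ±100 for the full control effect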
#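 Giardia lamblia trophozoites (100 cells/well) were incubated with compounds for 48 h at 37 deg C under anaerobic conditions. Viability was read as ATP content by one-step luminescence after 15-30 min at room temperature.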
# ELG1 DNA repair: qHTS screen for small molecules that inhibit ELG1-dependent DNA repair in human embryonic kidney (HEK293T) cells expressing luciferase-tagged ELG1. HEK293T ELG1-luciferase reporter, luminescence, 16 h; DNA damage induced by 5-fluorouridine. Potency, µM (top dose mostly 46.1 µM), inactives show top-dose activity change, negative = inhibition, most hits filed as inhibitors. hit rate 2.3% among 330,000. AID 504467, 2011; note: potency is the fitted concentration of half-maximal effect; % is set by controls: 0 for no effect and ±100 for the full control effect; nearly all actives have a fitted effect of over 55% in size
#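 In this reporter screen, reduction of luminescence relative to DMSO vehicle indicated activity. Compounds and 5-fluorouridine were added together to 2,000 cells per well, incubated for 16 hr at 37 °C, then developed with ONE-Glo.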
# p53 reactivation: qHTS assay for re-activators of p53 using a Luc reporter; H1299 p53-A138V BP100-luciferase reporter, luminescence, 24 h; Potency, µM (top dose mostly 92.2 µM), for the others: at the top dose activity change, positive = activation, usual class: activators; hit rate 0.063% among 320,000; note: potency is the fitted concentration of half-maximal effect; % of control where 0% means no effect; nearly all actives have a fitted effect of over 45% in size
#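 p53-null H1299 cells stably carrying temperature-sensitive p53-A138V and a BP100-luciferase reporter were pinned with compounds (4-point, 1:5 series) and held 24 hrs at 37 deg C. Luminescence was read 10 min after detection reagent.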
# * marks the source's active call; other numbers are inactive results; ? = inconclusive; . = no result given; [ ] = another dose, or the depositor's remark. The list is not random: actives were taken first. Their share in the collection is about 7.6%. Unless noted, calls come from the whole dose curve; as a rule, active = well fitted curve in the direction sought with a large enough effect; inconclusive = small, poorly fitted or top-dose-only effect, or another doubt; inactive = no such curve, though single readings can be large; an effect the other way counts as inactive or inconclusive.
SMILES,BRCA1 expr act,VP16 counter,RORg inh,Giardia kill,ELG1 DNA repair,p53 reactivation
Cc1ccc(/C=[N+](\[O-])c2ccc(N(C)C)cc2)c2nsnc12,-77%,?,5µM*,7,?,?
O=C(Nc1ccc(F)c(Cl)c1)Nc1csc2ccccc12,-14%,?,?,-17,2%,?
Cc1cc(C)cc(NS(=O)(=O)c2coc(C(N)=O)c2)c1,-2%,-4%,4%,14,6%,12%
O=S(=O)(c1ccccc1Br)N1CCN(c2ncccn2)CC1,-21%,6%,-5%,9,-7%,-7%
CCc1ccc(CN2C(=O)c3ccccc3C2C(=O)NCc2cccnc2)cc1 (configuration not stated),0%,-5%,24%,3,-14%,-2%
CCNC(=S)Nc1nc2c(cc1C(=O)OCC)CCCC2,38%,1.8µM*,0.56µM*,6,?,?
COc1ccc(-c2nn(-c3ccccc3)cc2C#N)cc1,4µM*,1%,15%,9,?,13%
COc1cc(C2Oc3ccccc3C=C2[N+](=O)[O-])cc(OC)c1OC (configuration not stated),-92%,13µM*,?,?,?,-16%
O=C(NCCCNC(=O)c1ccco1)c1ccc(Cl)cc1,-1%,10%,-3%,-2,?,21%
NC(=O)CNc1ncc(C(F)(F)F)cc1Cl,1%,-9%,-5%,-11,0%,0%
COc1ccc(N2C(=O)CC(Sc3ncn[nH]3)C2=O)c(OC)c1 (configuration not stated),1%,22µM*,3.2µM*,-2,-15%,13%
CCC(=O)NC(c1cc(Cl)c2cccnc2c1O)C(C)C (configuration not stated),-59%,.,.,3,8.2µM*,?
O=S(=O)(Cc1cc(-c2ccccc2)no1)c1ccccc1,108%,9%,26%,-4,?,1%
CC(C)CCNC(=S)Nc1ccccn1,-5%,4µM*,0.56µM*,-8,-2%,8%
COc1ccccc1NC(=O)N(CCN1CCOCC1)Cc1cc2cc(C)cc(C)c2[nH]c1=O,-8%,9%,5%,18,?,-4%
S=c1nc(C2CCCCC2)[nH]c2ccccc12,-2%,8.9µM*,0.63µM*,7,7%,2%
CCc1nc2ccc(C(=O)NCC3CCCCC3)cn2c1N(C)C(=O)c1cccc(OC)c1,0%,.,.,.,.,.
O=C(NC(=S)Nc1cccc(NC(=O)c2ccccc2Cl)c1)c1cccs1,-9%,?,11µM*,-7,?,0%
c1ccc(N2CCN(c3ncnc4sc5c(c34)CCC5)CC2)cc1,-27%,-2%,2%,1,16µM*,-4%
Cc1noc(C)c1-c1ccc2ncnc(NCc3ccc(Br)cc3)c2c1,.,11µM*,11µM*,.,.,.
COc1ccccc1/C=N/NC(=O)c1ccc2c(c1)OCO2,4%,-15%,?,-17,?,?
CCN(CC)CCNC(=O)C12CC3CC(CC(C3)C1)C2,-16%,2%,9%,2,10%,1%
O=C(N/N=C/c1cccnc1)c1cccc(S(=O)(=O)Nc2cccc(Cl)c2)c1,-28%,4%,10%,4,-1%,1%
O=C(COC(=O)CN1C(=O)c2ccccc2C1=O)NC1CCCCC1,-3%,-8%,0%,27,4%,10%
COc1ccc(CN(C)CC(=O)Nc2sc3c(c2C#N)CCC3)cc1OC,-19%,-19%,?,-18,?,-8%
SMILES,BRCA1 expr act,VP16 counter,RORg inh,Giardia kill,ELG1 DNA repair,p53 reactivation
O=C(O)c1ccc(-n2c(-c3ccc(Br)cc3)n[nH]c2=S)cc1,-20%,2%,2%,2,2%,2%
COC(=O)c1c(C)[nH]c(C(=O)OCc2csc(CC(=O)Nc3ccccc3C)n2)c1C,-10%,.,.,30,8.2µM*,3%
C[C@H](CO)N1C[C@H](C)[C@@H](CN(C)S(=O)(=O)c2ccc(F)cc2)Oc2ccc(NC(=O)C3CC3)cc2C1=O,4%,.,.,-20,?,4%
COCCn1c(-c2ccc(SC)cc2)nc2c1c(=O)[nH]c(=O)n2CC(C)C,-19%,-2%,40%,6,0%,-3%
O=C(N/N=C\c1ccc(Cl)s1)C1COc2ccccc2O1 (configuration not stated),-20%,0.89µM*,0.63µM*,8,?,4%
CC(=O)Nc1ccc(NC(=O)C(C)OC(=O)CCCOc2ccc(Cl)c(C)c2)cc1 (configuration not stated),-2%,-24%,-37%,-2,-4%,18%
CCOC(=O)c1nnn(CC(=O)N2N=C(c3ccccc3)CC2c2ccccc2)c1C(=O)OCC (configuration not stated),3%,-19%,13µM*,23,8%,6%
CC(NC(=O)C1CCCN(S(=O)(=O)c2cccc3nonc23)C1)c1ccccc1 (configuration not stated),5%,-8%,6%,-2,-11%,-3%
O=C(CCCN1C(=O)/C(=C/c2ccc(F)cc2)SC1=S)NCCCn1ccnc1,-42%,?,8.9µM*,-15,-8%,0%
O=C(Nc1nc(-c2cccnc2)cs1)c1ccccc1Cl,-6%,6%,1%,-12,11%,7%
COc1cc(C(=O)OCC(=O)Nc2c(F)c(F)c(F)c(F)c2F)cc(OC)c1OC,16%,0%,1%,-9,26µM*,-4%
COc1ccc2ccccc2c1/C=N/NC(=O)c1nnn(-c2nonc2N)c1C(C)C,-61%,?,?,-5,?,-2%
CC(C)c1ccc(NC(=S)NCCc2c[nH]c3ccccc23)cc1,-35%,?,10µM*,-10,-21%,?
C/C(=N/NC(=O)c1ccccn1)c1ccco1,-72%,?,10µM*,-7,?,2%
COc1ccccc1/C=N/NC(=O)CSc1cc(C)nc2ccccc12,-23%,-14%,11µM*,-13,-8%,0%
S=C(NCCCNC(=S)Nc1ccccc1)Nc1ccccc1,-19%,5%,?,2,-1%,11%
CCCCOc1ccc(C(=O)CCN2CCOCC2)cc1,-113%,?,?,-11,?,-20%
CC(C)(C)OC(=O)N/N=C\c1ccc(OC(=O)c2ccco2)cc1,7.9µM*,-16%,10%,-13,?,22%
